These results are taken from the supplement of paper PMC4723716.

This assay concerns Plasmodium falciparum NF54 gametocytes. Description: viability index relative to DMSO control (fraction); higher = less gametocyte killing. The following applies: 12.5 µM, incubation time: 72 h. The procedure, abridged: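 The viability index was calculated as the gametocyte particle count over the plate mean of solvent-only wells. For this, P. falciparum NF54 gametocytes of every stage (I–V) were held with compound at 12.5 µM for 72 hr at 37°C under low oxygen in 384-well plates. MitoTracker Red CMXRos staining for 20 min was followed by transfer of 5 µl into 40 µl of 500 nM dye in serum-free medium, with three fields imaged after 30 min.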

[1] abbreviates: gametocyte stage: Stage I viability index.
Where [2] appears, read: gametocyte stage: Stage II viability index.
Where [3] appears, read: gametocyte stage: Stage III viability index.
Setting [4] is: gametocyte stage: Stage IV viability index.
[5] abbreviates: gametocyte stage: Stage V viability index.

Regarding `C=CC12CCN(CC1)C(C(O)c1ccnc3ccc(OC)cc13)C2` (stereo not given), the viability index is 1.08 under setting [1]; 1.08 under setting [2]; 1.13 under setting [3]; 0.976 under setting [4]; 1.1 under setting [5].

`COc1ccc(CN2CCN(Cc3ccccc3)CC2)c(O)c1`: the viability index by setting is: under setting [1], 0.0656; under setting [2], 0.0974; under setting [3], 0.362; under setting [4], 0.57; under setting [5], 0.494.

Take `Oc1ccc(Br)cc1CN1CCN(Cc2cccc(F)c2)CC1`: the viability index runs as follows: under setting [1], 0.0385; under setting [2], 0.0899; under setting [3], 0.0787; under setting [4], 0.196; under setting [5], 0.273.

Turning to `CN(N=O)C1=C(NC2CCCCC2)C(=O)c2ccccc2C1=O`, the viability index under setting [1] stood at 0.00787; the viability index under setting [2] came to 0.0183; the viability index under setting [3] was determined as 0.309; the viability index under setting [4] turned out to be 0.456; the viability index under setting [5] came to 0.234.

`Oc1ccc(C(=C(Cl)Cl)c2ccc(O)cc2)cc1`: the viability index came to 0.596 under setting [1]; 0.301 under setting [2]; 0.741 under setting [3]; 0.756 under setting [4]; 0.584 under setting [5].

`Oc1ccc(Br)cc1CN1CCN(Cc2ccc(Cl)cc2)CC1`: the viability index is, setting by setting: under setting [1], 0.0201; under setting [2], 0.0916; under setting [3], 0.422; under setting [4], 0.595; under setting [5], 0.455.

Take `CCOc1c(Cl)cc(CNC(C)C(O)c2ccccc2)cc1OC` (stereo not given): the viability index turned out to be 0.0917 under setting [1]; 0.317 under setting [2]; 0.584 under setting [3]; 0.754 under setting [4]; 1.14 under setting [5].

For the compound `CCCCCCc1cc(O)c2c3c(c(=O)oc2c1)CCC(C)C3` (stereo not given), the viability index is, setting by setting: under setting [1], 0.291; under setting [2], 0.329; under setting [3], 0.578; under setting [4], 0.608; under setting [5], 0.74.

As for `COc1cc(CNCCc2ccc(Cl)cc2)cc(OC)c1O`, the viability index under setting [1] was 0.049; the viability index under setting [2] is 0.44; the viability index under setting [3] came to 0.801; the viability index under setting [4] stood at 1.01; the viability index under setting [5] was found to be 0.896.

Turning to `CCCc1cc(O)c2c3c(c(=O)oc2c1)CN(C)CC3`, the viability index stood at 0.134 under setting [1]; 0.296 under setting [2]; 0.649 under setting [3]; 0.827 under setting [4]; 0.637 under setting [5].

`O=C(CCc1ccco1)NC1CCN(CC2(c3ccc(Cl)cc3)CCC2)CC1`: the viability index was 0.103 under setting [1]; 0.412 under setting [2]; 0.854 under setting [3]; 0.903 under setting [4]; 1.05 under setting [5].

As for `CCOc1cc(CNC(C)C(O)c2ccccc2)cc(Cl)c1OCC` (stereo not given), the viability index reads like this: under setting [1], 0.137; under setting [2], 0.337; under setting [3], 0.634; under setting [4], 0.729; under setting [5], 0.791.
